# Laboratory results published in publication PMC4081100, “A DNA-binding-site landscape and regulatory network analysis for NAC transcription factors in Arabidopsis thaliana”.
# How the values were obtained:
# Assay in all cases: universal protein binding microarray (PBM); transcription factors of Arabidopsis thaliana; high values mean tight binding
# [1] = target: T1, GST-ANAC092(1-176) (Arabidopsis thaliana, UniProt Q9FKA0 1-176); details: protein: recombinant; tags: GST; chain copies: 2; dsDNA, one strand shown
# T1 sequence: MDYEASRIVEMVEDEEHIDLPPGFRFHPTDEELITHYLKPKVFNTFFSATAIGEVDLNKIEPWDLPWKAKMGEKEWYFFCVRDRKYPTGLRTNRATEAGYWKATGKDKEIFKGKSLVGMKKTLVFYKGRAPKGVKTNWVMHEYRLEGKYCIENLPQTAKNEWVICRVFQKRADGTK
# Method in brief: (§1)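 GST-tagged proteins (NAC-domain, full-length or DNA-binding-domain) were induced in cells, with zinc acetate supplied for zinc-finger proteins, then purified on glutathione–Sepharose 4B. Each was tested in duplicate at 200 to 500 nM final on custom all-10-mer Agilent 4 × 180K arrays rendered double-stranded by primer extension. The binding value is the normalised enrichment score (E-score) across gapped and ungapped 8-mers.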
# [2] = target: GST-NTL6(1-168) (Arabidopsis thaliana, UniProt Q9SCK6 1-168); details: protein: recombinant; tags: GST; chain copies: 2; dsDNA, one strand shown
# Method in brief: as §1
# [3] = target: T2, GST-ANAC019 NAC domain (Arabidopsis thaliana, UniProt Q9C932 14-162); details: protein: recombinant; tags: GST; chain copies: 2; dsDNA, one strand shown
# T2 sequence: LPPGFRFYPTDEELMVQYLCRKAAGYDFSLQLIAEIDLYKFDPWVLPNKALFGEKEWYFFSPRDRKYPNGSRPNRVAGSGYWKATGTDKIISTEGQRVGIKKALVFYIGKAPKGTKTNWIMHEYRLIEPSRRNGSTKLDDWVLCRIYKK
# Method in brief: as §1
# [4] = target: T3, GST-ANAC055(1-171) (Arabidopsis thaliana, UniProt Q9LDY8 1-171); details: protein: recombinant; tags: GST; chain copies: 2; dsDNA, one strand shown
# T3 sequence: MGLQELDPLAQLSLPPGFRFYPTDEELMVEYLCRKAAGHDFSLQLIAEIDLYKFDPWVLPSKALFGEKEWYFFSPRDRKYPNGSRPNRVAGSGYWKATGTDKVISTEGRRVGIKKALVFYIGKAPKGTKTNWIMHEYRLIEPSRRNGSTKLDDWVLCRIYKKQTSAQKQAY
# Method in brief: as §1
# [5] = target: T4, GST-ATAF1 NAC domain (Arabidopsis thaliana, UniProt Q39013 7-158); details: protein: recombinant; tags: GST; chain copies: 2; dsDNA, one strand shown
# T4 sequence: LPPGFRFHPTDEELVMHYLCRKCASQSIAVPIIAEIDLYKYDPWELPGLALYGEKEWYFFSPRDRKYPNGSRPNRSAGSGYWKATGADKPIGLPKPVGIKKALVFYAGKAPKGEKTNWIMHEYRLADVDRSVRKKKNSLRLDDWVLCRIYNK
# Method in brief: as §1
# [6] = target: T5, GST-ANAC092(1-285) full length (Arabidopsis thaliana, UniProt Q9FKA0 1-285); details: protein: recombinant; tags: GST; chain copies: 2; dsDNA, one strand shown
# T5 sequence: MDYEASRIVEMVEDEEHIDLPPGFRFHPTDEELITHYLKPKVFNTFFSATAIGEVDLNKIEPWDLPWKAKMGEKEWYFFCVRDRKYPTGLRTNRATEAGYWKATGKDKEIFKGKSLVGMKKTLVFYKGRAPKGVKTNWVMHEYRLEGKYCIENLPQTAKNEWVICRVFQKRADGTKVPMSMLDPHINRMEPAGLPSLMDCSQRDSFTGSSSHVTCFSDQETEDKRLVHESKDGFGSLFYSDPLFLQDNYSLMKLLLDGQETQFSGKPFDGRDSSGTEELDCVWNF
# Method in brief: as §1
# [7] = target: T6, GST-NAP(1-166) (Arabidopsis thaliana, UniProt O49255 1-166); details: protein: recombinant; tags: GST; chain copies: 2; dsDNA, one strand shown
# T6 sequence: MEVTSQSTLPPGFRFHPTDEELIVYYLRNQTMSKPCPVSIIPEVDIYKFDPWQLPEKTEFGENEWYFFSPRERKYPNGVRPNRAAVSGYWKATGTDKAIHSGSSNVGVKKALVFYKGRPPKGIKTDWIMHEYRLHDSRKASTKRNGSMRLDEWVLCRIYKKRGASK
# Method in brief: as §1
# [8] = target: T7, GST-NST2(1-184) (Arabidopsis thaliana, UniProt Q9M274 1-184); details: protein: recombinant; tags: GST; chain copies: 2; dsDNA, one strand shown
# T7 sequence: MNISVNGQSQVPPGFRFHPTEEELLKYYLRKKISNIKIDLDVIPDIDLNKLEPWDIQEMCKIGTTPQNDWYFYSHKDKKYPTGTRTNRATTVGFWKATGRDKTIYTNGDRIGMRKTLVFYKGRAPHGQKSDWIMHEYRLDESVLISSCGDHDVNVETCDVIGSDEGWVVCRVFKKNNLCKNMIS
# Method in brief: as §1
# [9] = target: T8, GST-NTL8 NAC domain (Arabidopsis thaliana, UniProt Q9XIN7 14-156); details: protein: recombinant; tags: GST; chain copies: 2; dsDNA, one strand shown
# T8 sequence: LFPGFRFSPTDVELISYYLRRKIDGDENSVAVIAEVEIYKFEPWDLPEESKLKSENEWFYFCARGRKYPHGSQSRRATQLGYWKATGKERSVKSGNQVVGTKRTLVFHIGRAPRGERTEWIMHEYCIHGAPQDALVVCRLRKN
# Method in brief: as §1
# [10] = target: T9, GST-SND1(1-203) (Arabidopsis thaliana, UniProt Q9LPI7 1-203); details: protein: recombinant; tags: GST; chain copies: 2; dsDNA, one strand shown
# T9 sequence: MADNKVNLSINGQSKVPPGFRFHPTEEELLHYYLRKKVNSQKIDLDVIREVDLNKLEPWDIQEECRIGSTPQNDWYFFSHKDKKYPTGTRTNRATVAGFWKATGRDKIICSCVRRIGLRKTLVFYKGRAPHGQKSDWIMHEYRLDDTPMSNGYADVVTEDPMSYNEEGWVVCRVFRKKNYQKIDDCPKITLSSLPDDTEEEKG
# Method in brief: as §1
# [11] = target: T10, GST-VND3 NAC domain (Arabidopsis thaliana, UniProt Q9FH59 12-162); details: protein: recombinant; tags: GST; chain copies: 2; dsDNA, one strand shown
# T10 sequence: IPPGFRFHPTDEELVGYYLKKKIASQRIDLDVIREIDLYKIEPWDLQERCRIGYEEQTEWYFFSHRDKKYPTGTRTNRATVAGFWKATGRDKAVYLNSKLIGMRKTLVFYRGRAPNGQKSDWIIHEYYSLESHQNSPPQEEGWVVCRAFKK
# Method in brief: as §1
# [12] = target: T11, GST-VND7 NAC domain (Arabidopsis thaliana, UniProt Q9C8W9 9-158); details: protein: recombinant; tags: GST; chain copies: 2; dsDNA, one strand shown
# T11 sequence: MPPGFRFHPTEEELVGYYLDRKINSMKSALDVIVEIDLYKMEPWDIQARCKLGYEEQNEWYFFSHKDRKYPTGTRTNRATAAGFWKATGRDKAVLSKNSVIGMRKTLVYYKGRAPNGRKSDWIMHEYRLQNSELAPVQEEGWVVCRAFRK
# Method in brief: as §1
# [13] = target: GST-WRKY1(266-371) (Arabidopsis thaliana, UniProt Q9SI37 266-371); details: protein: recombinant; tags: GST; dsDNA, one strand shown
# Method in brief: as §1
# GST-WRKY1(266-371), sequence (Q9SI37 266-371): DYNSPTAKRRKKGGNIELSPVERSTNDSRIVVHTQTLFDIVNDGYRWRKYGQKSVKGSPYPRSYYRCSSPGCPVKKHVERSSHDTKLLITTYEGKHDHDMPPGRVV
# GST-NTL6(1-168), sequence (Q9SCK6 1-168): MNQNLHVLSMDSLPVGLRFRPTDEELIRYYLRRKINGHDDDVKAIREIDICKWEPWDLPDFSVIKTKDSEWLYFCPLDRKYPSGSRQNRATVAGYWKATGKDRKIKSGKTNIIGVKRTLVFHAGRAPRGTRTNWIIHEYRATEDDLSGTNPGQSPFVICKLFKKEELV
Sequence,binding signal [1],binding signal [2],binding signal [3],binding signal [4],binding signal [5],binding signal [6],binding signal [7],binding signal [8],binding signal [9],binding signal [10],binding signal [11],binding signal [12],binding signal [13]
AAAAGTCA,0.142 E-score,0.1 E-score,0.185 E-score,0.157 E-score,0.241 E-score,0.241 E-score,0.08 E-score,0.274 E-score,0.128 E-score,0.257 E-score,0.13 E-score,0.122 E-score,0.461 E-score
ACTAAGTA,0.177 E-score,0.429 E-score,0.19 E-score,0.216 E-score,0.192 E-score,0.126 E-score,0.125 E-score,0.252 E-score,0.116 E-score,0.258 E-score,0.279 E-score,0.218 E-score,0.0999 E-score
TGAAGAAA,0.188 E-score,0.339 E-score,0.151 E-score,0.114 E-score,0.129 E-score,0.0672 E-score,0.0893 E-score,0.241 E-score,0.45 E-score,0.152 E-score,0.121 E-score,0.215 E-score,0.211 E-score
ACGCAAAG,0.455 E-score,0.102 E-score,0.273 E-score,0.228 E-score,0.256 E-score,0.452 E-score,0.295 E-score,0.331 E-score,0.19 E-score,0.407 E-score,0.374 E-score,0.346 E-score,0.16 E-score
AACGTAGA,0.21 E-score,0.145 E-score,0.0983 E-score,0.226 E-score,0.163 E-score,0.329 E-score,0.0935 E-score,0.34 E-score,–,0.408 E-score,0.206 E-score,0.184 E-score,0.317 E-score
ACACGACA,0.421 E-score,0.0953 E-score,0.452 E-score,0.438 E-score,0.339 E-score,0.417 E-score,0.36 E-score,0.19 E-score,0.0912 E-score,0.14 E-score,0.399 E-score,0.424 E-score,0.0821 E-score
AACGTAAA,0.254 E-score,0.0913 E-score,0.175 E-score,0.241 E-score,0.298 E-score,0.342 E-score,0.24 E-score,0.36 E-score,–,0.436 E-score,0.252 E-score,0.248 E-score,0.165 E-score
TTACGTAA,0.476 E-score,0.171 E-score,0.479 E-score,0.478 E-score,0.465 E-score,0.469 E-score,0.484 E-score,0.433 E-score,0.411 E-score,0.484 E-score,0.483 E-score,0.481 E-score,0.0521 E-score
ATTACGTA,0.459 E-score,0.201 E-score,0.474 E-score,0.438 E-score,0.404 E-score,0.449 E-score,0.47 E-score,0.331 E-score,0.134 E-score,0.44 E-score,0.468 E-score,0.458 E-score,0.0642 E-score
ACGTAAAA,0.366 E-score,0.161 E-score,0.336 E-score,0.331 E-score,0.35 E-score,0.406 E-score,0.326 E-score,0.312 E-score,0.0957 E-score,0.436 E-score,0.368 E-score,0.344 E-score,0.0914 E-score
ACACGCAA,0.498 E-score,0.0863 E-score,0.484 E-score,0.473 E-score,0.439 E-score,0.498 E-score,0.487 E-score,0.47 E-score,0.218 E-score,0.477 E-score,0.477 E-score,0.482 E-score,0.172 E-score
GTACGTAA,0.432 E-score,0.174 E-score,0.463 E-score,0.42 E-score,0.408 E-score,0.441 E-score,0.419 E-score,0.276 E-score,0.167 E-score,0.337 E-score,0.417 E-score,0.44 E-score,0.0843 E-score
ACGTAACG,0.423 E-score,0.0652 E-score,0.436 E-score,0.389 E-score,0.348 E-score,0.438 E-score,0.411 E-score,0.272 E-score,0.118 E-score,0.415 E-score,0.359 E-score,0.409 E-score,0.078 E-score
